Screens from PubChem.
ELG1 DNA repair = ELG1-dependent DNA repair inhibition | HEK293T ELG1-luciferase reporter, luminescence, 16 h; DNA damage induced by 5-fluorouridine | Potency, µM (titrated, usually from 46.1 µM), inactives show at the top dose activity change, negative = inhibition, hits mostly inhibitors | actives 2.3% (n = 330,000); further: potency means the concentration at half of the fitted maximal effect; nearly all actives have a fitted effect of over 55% in size
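Cells (2,000 per well) received 5-fluorouridine plus test compound or DMSO and were incubated 16 hr at 37 °C, 5% CO2. Luciferase activity was read by luminescence 30 min after ONE-Glo addition; signal suppression marked inhibition of damage-induced ELG1 function.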
TDP1 cell noCPT = qHTS for Inhibitors of human tyrosyl-DNA phosphodiesterase 1 (TDP1): qHTS in cells in absence of CPT | DT40 Tdp1-/- hTDP1 cells, no CPT, ATP luminescence, 48 h | Potency, µM (highest dose often 46.2 µM), inactives show at the highest dose activity change, negative = growth inhibition, most hits filed as inhibitors | actives 15% (n = 420,000) | AID 686978, 2013; further: potency means the concentration at half of the fitted maximal effect; nearly all actives have a fitted effect of over 55% in size
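No-CPT arm: Tdp1-/-;hTDP1 DT40 cells (400/well) plus compounds, incubated ≥48 hr at 37 °C. Readout CellTiter-Glo luminescence.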
TDP1 cell CPT = growth inhibition of DT40 Tdp1-/-;hTDP1 cells with camptothecin (screen for TDP1 inhibitors); chicken DT40 Tdp1-/-;hTDP1 cells + 20 nM CPT, ATP luminescence, 48 h; Potency, µM (doses to about 46.2 µM), without a hit: top-dose activity change, negative = growth inhibition, usual class: inhibitors; actives 12% (n = 420,000); AID 686979; further: potency means the concentration at half of the fitted maximal effect; nearly all actives have a fitted effect of over 55% in size
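Chicken DT40 Tdp1-/- cells stably complemented with human TDP1 were seeded at 400 cells/well in medium containing 20 nM camptothecin, exposed to pin-transferred compounds, and grown at 37 °C for at least 48 hr. Viability was read as ATP luminescence.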
HT1080-NT tox = kills 2HG-producing HT-1080-NT fibrosarcoma cells; HT-1080-NT fibrosarcoma viability, CellTiter-Glo ATP luminescence, 48 h; Potency, µM (doses to about 46.1 µM), without a hit: at the highest dose activity, negative = less viability, usual class: cytotoxic; actives 1.6% (n = 360,000); AID 686970;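 further: NT is the 2HG producing partner of a matched IDH1 knockdown line; potency means the concentration at half of the fitted maximal effect; 0% = DMSO-treated cells and -100% = media-only wells without cells; nearly all actives have a fitted effect of over 55% in size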
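Viability by CellTiter-Glo luminescence after 48 h compound exposure at 37C of HT-1080-NT cells (750/well, RPMI, 5% FBS). % activity scaled between DMSO wells and medium-only wells, then curve-fitted and categorized by curve class.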
IL1B secr inh = inhibitors of inflammasome signaling (IL-1 beta secretion). activity change, % at 57.5 µM. actives 4.7% (n = 360,000). THP-1 LPS/ATP IL-1B secretion, AlphaLISA, 16 h; active compounds read low; in the data active means activity change below about -50%; inconclusive means mostly about -30% to -49%
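THP-1 cells pretreated 1 hr with compounds (up to 57.5 uM final), then stimulated with LPS (250 ng/mL final) plus ATP (1.25 mM final); secreted IL-1B measured by AlphaLISA after 16 hr, decreased signal indicating inhibition.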
HT1080 IDH1KD tx = kills HT-1080 cells with IDH1 knockdown; AID 686971; actives 2% (n = 360,000); HT-1080 IDH1 knockdown viability, ATP luminescence, 48 h; Potency, µM (highest dose often 46.1 µM), for the others: at the top dose activity, negative = toxicity, usual class: cytotoxic;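 further: potency means the concentration at half of the fitted maximal effect; 0% = DMSO wells and -100% = cell-free medium wells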
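Knockdown cells (IDH1KD HT-1080) received compounds 2 h after plating at 750 cells/well and were kept 48 h at 37 °C in 5% FBS RPMI. A CellTiter-Glo luminescence read gave % activity for curve fitting.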
* marks the source's active call; other numbers are inactive results; ? = inconclusive; / = no result shown; ! = a repeat was not active. Only some compounds are listed: those with a hit (about 19% of all), similar ones and a draw of the others. Unless noted, the call rests on the fitted dose curve; in most records, active means well fitted curve in the direction sought with a large enough effect; inconclusive means small, poorly fitted or top-dose-only effect, or another doubt; inactive means no such curve, though single readings can be large; an effect the other way counts as inactive or inconclusive. Unless noted, on the % scale 0 is the no-effect control and ±100 the full control effect.

SMILES	ELG1 DNA repair	TDP1 cell noCPT	TDP1 cell CPT	HT1080-NT tox	IL1B secr inh	HT1080 IDH1KD tx
CN(C)CCCN1c2ccccc2Sc2ccc(Cl)cc21	-28%	23µM*!	11µM*!	15µM*!	0	?
CS(=O)(=O)c1ccc(C2=C(CNC(=O)c3ccncc3)[C@H]3CC[C@@H](C2)N3Cc2ccco2)cc1	/	-3%	3%	-1%	0	0%
Clc1cccc(CNCCc2c[nH]c3ccccc23)c1	-22%	?	?	18µM*	-92*	16µM*
COCCCn1c(-c2ccc(OC)cc2)cc(C(=O)NC2CCCCCCC2)c1C	23µM*	15µM*	21µM*	?	-53*	?
CCOc1ccc(-c2nc3cc(NC(=O)COc4cccc(C)c4)ccc3o2)cc1	/	16µM*	3.7µM*	/	/	/
Cc1cc(C)cc(NC(=O)CN2C(=O)CN=C(c3ccccc3)c3cc(Cl)ccc32)c1	/	?	21µM*	/	/	/
COc1ccc(-n2c(/C=C/c3cccc(F)c3)nc3ccccc3c2=O)cc1Cl	/	?	21µM*	/	/	/
C[N@+]12CCCC[C@@H]1CCC(=C(c1cccs1)c1cccs1)C2	/	19µM*	27µM*	/	/	/
CCCCCP(=O)(O)c1ccccc1	3%	-3%	-17%	0%	4	9%
CCOC(=O)c1ccccc1N	10%	-6%	8%	/	-3	/
COc1ccc(/C=N\NC(=O)c2cccc(F)c2)cc1COc1ccccc1	/	0.65µM*	0.82µM*	1.2µM*	78	0.58µM*
COc1ccc(S(=O)(=O)Nc2cc(C(=O)NC3CCCCCC3)ccc2N2CCOCC2)cc1	-10%	?	?	?	-18	?
CC(CNC(=O)c1ccc(CSc2nc3ccncc3n2Cc2ccc(F)cc2)cc1)c1ccccc1 (configuration not stated)	/	?	12%	/	/	/
[Cl][Pt+2][Cl].[NH-]C1CCCCC1[NH-] (configuration not stated)	26%	5.8µM*	2.3µM*	4%	-10	-4%
Cc1ccc(C(=O)N[C@@H](C)CN2C3=NC[C@H](Cc4ccccc4)N3C[C@H]2Cc2ccc(O)cc2)cc1Br	-13%	16µM*	15µM*	?	-14	?
COc1cc2c(cc1OC)-c1c(OC)c(OC)c(C=O)c3c1[C@H](C2)N(C)CC3	/	?	-79%	/	/	/
CN(C)c1ccc(/C=C2\C(=O)NC(=O)N(Cc3ccc(F)cc3)C2=O)cc1	16%	-2%	-1%	8%	4	18%
O=C1CN=C(c2ccccc2)c2cc(Cl)ccc2N1Cc1ccc(Cl)cc1	/	15µM*	?	/	/	/
Cc1cc(C)c(S(=O)(=O)NCC2CCC(C(=O)N3CCC4(CC3)OCCO4)CC2)c(C)c1 (configuration not stated)	5%	-28%	-15%	8%	-1	12%
CC12CC1(C)C(=O)N(c1cc(Cl)cc(Cl)c1)C2=O (configuration not stated)	/	11%	-18%	-2%	-7	1%
Cc1ccccc1NC(=O)NCCN1CC1	-3%	7.3µM*	4.1µM*	9%	6	2%
FC(F)(F)c1ccc(CNCCc2c[nH]c3ccccc23)cc1	-24%	?	?	17%	-16	-1%
CC(C)(C)c1cc(OC(=O)Cc2ccccc2)ccc1O	-17%	-16%	-25%	-8%	-13	-7%
COc1ccc(C(=O)N2CCN(c3nc4c(OC)cccc4s3)CC2)cc1OC	/	15µM*	18µM*	/	/	/
CCOc1cc(CNCCc2c[nH]c3ccccc23)cc(Cl)c1OC	-2%	5.8µM*	8.2µM*	18µM*	-103*	21µM*
SMILES	ELG1 DNA repair	TDP1 cell noCPT	TDP1 cell CPT	HT1080-NT tox	IL1B secr inh	HT1080 IDH1KD tx
CC1CCC[C@H](O)CCCCCc2cc(O)cc(O)c2C(=O)O1 (some centres not stated)	?	?	-22%	0%	-8	-9%
CN1CCN(c2cccc3c2C(=O)c2ccccc2C3=O)CC1	?	-18%	?	-21%	-60*	-18%
CC1=CC2OC3CC4OC(=O)C=CC=CC(=O)OCCC(C)C(O)C(=O)OCC2(CC1)C4(C)C31CO1 (configuration not stated)	/	0.16µM*	0.023µM*	0.16µM*	-103*	/
O=C(Nc1cc(Cl)cc(Cl)c1)N1Cc2ccccc2-n2nncc2C1	/	?	?	-10%	-20	12%
O=C(CSc1nnc(NC(=O)c2ccccc2F)s1)NCc1ccc(F)cc1	?	13%	-18%	-1%	0	-26%
C[C@H](CN1CCOCC1)C(C(=O)N1CCCC1)(c1ccccc1)c1ccccc1	/	42µM*	?	/	/	/
CC(C)(C)c1ccc(CSc2cnn(C(C)(C)C)c(=O)c2Cl)cc1	?	0.033µM*	0.16µM*	-22%	45	-28%
COc1cccc(CN2CCC(n3nccc3NC(=O)CCOc3ccccc3)CC2)c1O	/	-21%	?	-3%	-15	-7%
CN(C(=O)Cc1ccc(Cl)c(Cl)c1)[C@H](CN1CCCC1)c1cccc(N=C=S)c1	/	13µM*	12µM*	/	/	/
NC(=O)c1ccc(N=Nc2c(O)[nH]c(=O)[nH]c2=O)cc1	9%	/	/	/	/	/
CCN(CCO)CCn1c(Cc2ccccc2)nc2c1c(=O)n(C)c(=O)n2C	/	-14%	-10%	/	/	/
CO[C@H](C(=O)[C@@H](O)[C@@H](C)O)C1Cc2cc3cc(O[C@H]4C[C@@H](O[C@H]5C[C@@H](O)[C@H](O)[C@@H](C)O5)[C@@H](O)[C@@H](C)O4)c(C)c(O)c3c(O)c2C(=O)[C@H]1O[C@H]1C[C@@H](O[C@H]2C[C@@H](O[C@H]3C[C@](C)(O)[C@H](O)[C@@H](C)O3)[C@H](O)[C@@H](C)O2)[C@H](O)[C@@H](C)O1 (some centres not stated)	/	0.084µM*	0.075µM*	/	/	/
Cc1ncc(CN2CCCC(C(=O)c3cccc(OC(C)C)c3)C2)s1 (configuration not stated)	?	?	?	5%	36	6%
CCOC(=O)c1cc2c(cn1)[nH]c1ccccc12	?	18µM*!	?	0%	5	-6%
Cc1cc(OC(=O)N(C)C)nc(-c2ccc(C)c(Cl)c2)n1	-8%	-26%	0%	-10%	-15	-11%
CC(=O)OC1CCC2(C)C(=CC(=O)C3C2CCC2(C)C(OC(C)=O)CCC32)C1 (configuration not stated)	/	?	?	10%	13	8%
